# Source: the supplement of paper PMC6555819
# System: VDR:RXRa (NR concentration 270 nM, RXRa partner concentration 90 nM)
# Experiment: PBM binding z-score (relative to random genomic background probes); higher = stronger binding; sequences stand for … in GC…GCGATTGACAGCGTAGAATGAAGG
# Protocol: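 Protein-binding microarray (Agilent 4x180K custom design, double-stranded 60-nt probes: 5' GC cap, 34-nt variable region, 24-nt constant primer region; full probe sequence given). Purified or IVT nuclear receptor:RXRα heterodimers (3:1 NR:RXRα, mostly 270:90 nM) or homodimers were incubated for 1 h in PBS with 2% milk and no ligand, then detected with Alexa488 antibodies. Fluorescence from o1-orientation probes (~5 replicates averaged) was converted to z-scores against 500 random hg19 background probes. Variable regions are seed direct-repeat (DR0–DR5) sites, all their single-nucleotide variants and half-site ablations.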
row,Sequence,PBM binding z-score
1,TCATATAGGTAAATGCTAGGTGAAAGTGCGATCT,0.984
2,ATCTCTAGGTAAAGTTCACTGAAAGATCGATAGA,2.89
3,CCTACTGGGACAAGGTCATTGATCAGTCAAAGCA,3.48
4,AGTCAAAGTTCATCTAGGTAACGTAGGATATGCT,5.09
5,TAGCCTAGGTCATTCAGGAGCCAGTATAGAAAGC,2.21
6,AGAACGACGGCACGCTGAGTTGATAGCAGAGTAG,-0.301
7,TCTGCTAGGTCAGTTGGTCAGCCAACGAGCTGCC,-0.0135
8,CCTAGCAGGCCAATCTGGGTCACTTAAGGCTTGA,0.526
9,TCATATAGGTAAATGCTAGGTGAAACTCCGATCT,0.855
10,CCGACTGGGGCAGAAGGTTACCATAAGCCAGCCC,-0.302
11,CTCGAAAAGTCGTGCTCAGGTGAGTATACCAAAC,-0.141
12,GCTTACGGGTCAAAGATTATAGCATGAATAGAAT,3.28
13,CAAACTAGGCCACCGGAAGGTCAAAGTCCGCATG,3.2
14,TCGAGTAGGCTAGGGGCATTCAGAATGGCGTCGA,-0.094
15,CCTACTGGGCTAAAAAGGTCATTGATGCCGATAA,4.33
16,CCTAGCAGGCCAGGGTCTCTCAAGCATTTCGCTT,-0.712
17,ATCTCTAGGTAAGGTTCAGTGAAAGATCGATAGA,1.33
18,TCATATAGGTAATACCGGTGAAAGTCGGCATCTA,0.463
19,CGTCCAAGGTCCTAGGAGGTCAGTGAAGACAGAT,2.88
20,GATACAGGGTCAGCTAGAGGCCAGTGTATGGAAA,3.43

row,Sequence,PBM binding z-score
1,GCTGCTAGGCCAGGTTGGTCAGCTAACGGGTACG,-1.03
2,ACTAGAAGGCCAAGTTTGGGTCACTCAAACAAAG,1.28
3,CGTCCAAGGTCAAGGGTCAGTGAAGAGATGACGG,5.63
4,CCTAGTTGGTCCGGAGGTCACACACCGGATATGA,3.77
5,TTACCAAGTTGAAGGTCGTTGATCCCTCTGTAGA,1.13
6,ATCTCTAGGTAAAGATACTTCAGTGAATGCAAAT,0.244
7,AGAATGAGGTAATACGTAGATCAGGGAAGAAAGT,-0.148
8,TCTTGTAGATCAAGCAGGTTAATAAAGCCTGAGT,0.675
9,AGAATGAGGTTACCAAAGATCAGGAAAACGCTTG,1.35
10,CAAACTAAGTCACGAAAGGTCAAAGTCGAATGAC,5.34
11,CCTAGTGGGCCATCAGGTCATTGATATCAACGTT,1.61
12,TCATATGGGTAATACAGGTGAAAGTCGGCATCTA,0.677
13,CCAGCCAGGTGAAAGGTAACTCAGTCTGGTACGC,0.288
14,CCTAGCAGGCCAATCTGGTTCACTCAAGGCTTGA,0.38
15,CCTACTGGGCCACGAAAAGTCATTGATTCAGTGA,-0.413
16,CCTACTGGGCCACGACAGGTCATTGATTCAGTGA,1.32
17,CGAACGAGGGCATGGGTTGATAGCAAATGCCGAT,1.45
18,TAGCCTAGGTCCTGCGGGCCAGTATAGTGTCGGC,-1.05
19,TTATATAGGTAAACAGGTGAAAGTCCGTAAGTTA,0.869
20,ATATGTAGGTTGTCGGGTCATTCAGTTTGCGCAT,5
